Source: PubChem BioAssay
Sfp inh = inhibitors of Bacillus subtilis Sfp phosphopantetheinyl transferase | Potency, µM, for inactives: largest response in the series, negative = inhibition, most hits filed as inhibitors | AID 1490 | hit rate 3.5% among 310,000 | Biochemical Sfp PPTase activity, qHTS | Q9F4F7;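 also: the enzyme is Sfp with the accession as filed and its product quenches rhodamine fluorescence; 0% = enzyme reaction without inhibitor and -100% = no enzyme wells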
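Sfp 15 nM + cpd, 15 min RT; start w/ rhodamine-CoA 5 uM, BHQ-2-YbbR 12.5 uM (final); 50 mM Hepes pH 7.6, 10 mM MgCl2, 0.01% NP-40, 0.01% BSA; read 525/598 nm at 0 and 30 min.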
L3MBTL1 block = blocks human L3MBTL1 | Potency, µM (doses to about 57.1 µM), for inactives: top-dose activity, negative = inhibition, actives largely listed as inhibitors | hit rate 0.66% among 230,000 | Q9Y468 | AlphaScreen L3MBTL1–H3K9me1 peptide binding | AID 485360; also: % is scaled to controls: 0 for no effect and ±100 for the full control effect; nearly all actives have a fitted effect of over 60% in size
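Displacement of a biotinylated histone H3(1-15) peptide monomethylated at Lys9 (75 nM) from L3MBTL1 (50 nM) was measured by AlphaScreen after a 30 min room-temperature compound incubation; cefsulodin titration served as intraplate control.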
JMJD2A Tudor = inhibitors of human JMJD2A Tudor domain; O75164; hit rate 4.4% among 390,000; AlphaScreen JMJD2A-Tudor / H3K4me3 peptide binding; Potency, µM (titrated, usually from 114 µM), for inactives: at the top dose activity change, negative = inhibition, actives largely listed as inhibitors; also: % is scaled to controls: 0 for no effect and ±100 for the full control effect; nearly all actives have a fitted effect of over 50% in size
HP1b chromo inh = blocks HP1-beta chromodomain binding to methylated histone tails; AlphaScreen HP1-beta / biotin-H3K9me3 peptide binding; Potency, µM (doses to about 114 µM), without a hit: at the highest dose activity change, negative = inhibition, actives largely listed as inhibitors; AID 540317; hit rate 0.56% among 390,000; P83916; also: nearly all actives have a fitted effect of over 70% in size
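HP1-beta protein (50 nM final) preincubated 30 min at room temperature with biotinylated H3(1-18)K9me3 peptide (50 nM) in PBS pH 7.4, 0.01% Tween-20, then compound added for 30 min. AlphaScreen streptavidin donor/nickel chelate acceptor beads (10 ug/mL final), 30 min dark, luminescence read.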
G9a block = inhibitors of human histone lysine methyltransferase G9a; Q96KQ7; G9a H3K9 monomethylation, AlphaScreen, 2 h; Potency, µM (series often up to 102 µM), for the others: top-dose activity, negative = inhibition, most hits filed as inhibitors; hit rate 8.8% among 350,000; AID 504332; also: % is scaled to controls: 0 for no effect and ±100 for the full control effect; nearly all actives have a fitted effect of over 75% in size
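Readings reflect AlphaScreen signal from monomethyl-H3K9 antibody detection. HMT at 20 nM; substrate b-H3K9 500 nM; cofactor SAM 20 uM; 2 h RT reaction; compounds tested as titrations in qHTS with 15 min preincubation.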
BAZ2B inh = BAZ2B (human) inhibition | Q9UIF8 | AlphaScreen BAZ2B-H3K14Ac peptide displacement | Potency, µM (series often up to 114 µM), for the others: at the top dose activity change, negative = inhibition, most hits filed as inhibitors | hit rate 4.4% among 360,000 | AID 504333; also: % is scaled to controls: 0 for no effect and ±100 for the full control effect; nearly all actives have a fitted effect of over 60% in size
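In this displacement format the biotinylated H3(5-23) peptide acetylated at Lys14 serves as ligand at 50 nM, with BAZ2B at 50 nM in PBS pH 7.4 containing 0.01% Tween-20. Donor and acceptor beads are 10 ug/mL final.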
Active calls of the source: *; ? = inconclusive; . = not tested or not shown; [ ] = remark or other dose. Compounds with a hit are over-represented: about 12% of the library has one in this group of screens. Calls follow the shape of the dose curve; as a rule, active = well fitted curve in the direction sought with a large enough effect; inconclusive = small, poorly fitted or top-dose-only effect, or another doubt; inactive = no such curve, though single readings can be large; an effect the other way counts as inactive or inconclusive. Potency is read from the fitted curve at half-maximal effect.

SMILES | Sfp inh | L3MBTL1 block | JMJD2A Tudor | HP1b chromo inh | G9a block | BAZ2B inh
CCn1c(C)[n+](CC)c2ccc(S(=O)(=O)N(C)C)cc21 | 10% | 1% | 0% | 24% | 45µM* | ?
COCCNCCCCOc1c(Cl)cc(C)cc1Br | -40% | 4% | 3.2µM* | -17% | . | 50µM*
Cc1cc(NCCCN2CCOCC2)n2nc(C)c(-c3ccccc3)c2n1 | 1% | 4% | -32% | -14% | -7% | 14%
O=C(Nc1ccc(C2CCCCC2)cc1)C1CCCN(c2ncccn2)C1 (configuration not stated) | 6% | -7% | -10% | 23% | -2% | 3%
Cc1ccc(N2CC(NC(=O)c3cccs3)CC2=O)cc1C (configuration not stated) | . | . | -3% | -2% | ? | -4%
CC/C(=N\NC(=S)Nc1cc(C)ccc1C)c1ccc(OC(F)F)cc1 | ? | -3% | ? | ? | 3.2µM* | ?
COc1cc(/C=N/NC(=O)c2ccc(Cn3cc([N+](=O)[O-])cn3)o2)cc(Br)c1O | -6% | -7% | -11%[57.1 µM] | 16% | 8.9µM* | -28%
O=C1CCC(=O)N1c1ccc(NC2CCN(Cc3ccccc3)CC2)c([N+](=O)[O-])c1 | 1% | 27% | -25% | -2%[57 µM] | 12% | 0%
COc1ccccc1C(=O)NNC(=O)C(=O)NC(C)(C)C | -7% | . | -10% | 56% | -22% | 89µM*
CCOC(=O)c1cccc(Nc2cc(-c3ccccc3)ncn2)c1 | . | . | -1% | ? | 16µM* | 50µM*
CC12C=C(/C=C/c3ccc(Br)cc3)C(C)(C1)[C@H](c1ccc(Br)cc1)CC2=O (some centres not stated) | -8% | . | . | . | . | .
O=[N+]([O-])c1ccc(N2CCN(Cc3cccc([N+](=O)[O-])c3)CC2)cc1 | 3% | -11% | ? | -7% | -11% | ?
COCO[C@H]([C@@H](C)C=C(Br)Br)[C@@H](C)COCc1ccc(OC)cc1 | -5% | . | 77% | 116% | . | .
O=[N+]([O-])c1ccc(S(=O)(=O)N2CCN(Cc3ccco3)CC2)cc1 | 56µM* | . | 8.9µM* | 22µM* | ? | 20µM*
CN[C@]1(C)[C@H]2CC[C@@H](C2)C1(C)C | 2% | . | . | . | 24%[21.5 µM] | .
N/C(=N\OC(=O)c1ccccc1Cl)c1ccccn1 | 16% | 1% | -15% | 10% | 71µM* | 0%
CCOC(=O)N1CCN(c2cc(NCCC(=O)O)c3c4c(onc24)-c2ccccc2C3=O)CC1 | -24% | 8.9µM* | 56µM* | -90% | ? | 28µM*
CC(=O)OCCNc1cc(SCc2ccco2)c2nonc2c1[N+](=O)[O-] | 45µM* | -7% | 50µM* | -39% | 45µM* | ?
Cc1cc(O)c(C(C)C)cc1N=Cc1ccccc1O | 14µM* | -29% | ? | -17%[57 µM] | 5.6µM* | ?
CCOC(=O)c1sc(-n2[nH]c(C)cc2=O)nc1C | -5% | 8% | -8% | 36% | 28µM* | 6%
COc1ccccc1N1CCN(C(=O)c2ccc(-c3ccccc3)cc2)CC1 | -10% | . | -30% | 4% | -30%[2.33 µM] | ?
Cc1cc(C)c2c(N)c(C(=O)NNC(=O)c3ccccc3)sc2n1 | -7% | 0% | -11% | 42% | 45µM* | -26%
Cc1ccc2c(c1)c(C)c(C)n2CC(O)Cn1nc(C)cc1C (configuration not stated) | 17% | -3% | ? | -24% | 45µM* | -51%
CCC(=O)Nc1ccc(NC(=O)c2ccc3c(c2)OCO3)cc1 | 15% | . | -3% | 19% | ? | 1%
CC(C)=NOc1cc(NC(=O)CCl)cc([N+](=O)[O-])c1 | -21% | 0% | -12% | 42% | 56µM* | -11%
SMILES | Sfp inh | L3MBTL1 block | JMJD2A Tudor | HP1b chromo inh | G9a block | BAZ2B inh
COc1ccc(CNc2ncnc3cc(OC)c(OC)cc23)cc1OC | 3% | 2% | -18% | 13% | 45µM* | -18%
Cc1ccc(C)n1-c1ccc(C(=O)O)cc1 | -14% | . | . | . | 8.9µM* | 13µM*
C/C=C/c1ccc(OCCCCOc2ccccc2F)c(OC)c1 | ? | 133% | 75% | 188% | 70%[59 µM] | 186%
CCCCCn1cc2c(c1-c1ccc(Br)cc1)c(=O)n(C)c(=O)n2C | . | . | -12% | 43% | -3%[59 µM] | -11%
COc1ccccc1CN1CCC2(CC1)CCN(C(=O)c1ccco1)CC2 | 2% | . | . | . | -6%[12.7 µM] | .
CC(C)C[C@H]1COC(c2ccc(Br)cc2)=N1 | -4% | . | . | . | -11% | .
CC(=O)[C@@H]1[C@@H](C(=O)c2ccc(F)cc2)[C@]2(C(=O)Nc3ccccc32)[C@H]2C=Cc3cc(F)ccc3N12 | 20µM* | . | ? | ? | ? | -26%
Cc1c(Cl)cccc1NC(=O)c1ccc2nc(C(C)C)oc2c1 | . | . | 3% | 31%[57 µM] | -4%[59 µM] | 3%
O=C(CNC(=O)c1ccccc1)N[C@@H](C(=O)Nc1cc(C(F)(F)F)ccc1Cl)c1ccccc1 | . | . | -18% | . | . | .
CCCC(=O)Nc1sc2c(c1C#N)CCCC2 | 13% | 0% | -7% | 24% | 21%[59 µM] | 8%
Clc1ccc(C(c2nnnn2C2CCCC2)N2CCN(Cc3ccncc3)CC2)cc1 (configuration not stated) | 17% | 0% | 16%[11.4 µM] | 44% | 3%[59 µM] | ?
CCN1CCC(N(Cc2cccc(OC)c2)C(=O)Nc2cccc(C)c2C)CC1 | . | . | -13% | 20% | -31%[59 µM] | -2%
CCCn1c(CCC(=O)Nc2ccc(OCC)cc2)nc2cccnc21 | . | . | -13% | 31% | -6%[59 µM] | -11%
